# Changes are numbered by the printed parent chain.
# Experiments:
# Experiment in all cases: PBM; 200 nM protein, PBS
# Conditions in all cases: dsDNA, one strand shown
# [1] = biological target: HOXB9 (Homo sapiens, UniProt P17482 171-250, T197M)
# [2] = biological target: HOXA4 (Homo sapiens, UniProt Q00056 201-287, W262R)
# [3] = biological target: HOXC9 (Homo sapiens, UniProt P31274 178-260, K195R)
# [4] = biological target: T1, VENTX (Homo sapiens, UniProt O95231 78-163)
# T1 sequence: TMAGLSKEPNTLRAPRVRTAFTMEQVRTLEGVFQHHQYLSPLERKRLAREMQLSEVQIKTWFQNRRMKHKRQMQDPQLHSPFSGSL
# [5] = biological target: HOXA7 (Homo sapiens, UniProt P31268 116-202)
# HOXA7 (Homo sapiens, UniProt P31268 116-202), sequence (P31268 116-202): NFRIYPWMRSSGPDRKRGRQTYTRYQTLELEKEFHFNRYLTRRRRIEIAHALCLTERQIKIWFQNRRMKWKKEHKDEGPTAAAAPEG
# [6] = biological target: HOXC10 (Homo sapiens, UniProt Q9NYD6 254-340)
# HOXC10 (Homo sapiens, UniProt Q9NYD6 254-340), sequence (Q9NYD6 254-340): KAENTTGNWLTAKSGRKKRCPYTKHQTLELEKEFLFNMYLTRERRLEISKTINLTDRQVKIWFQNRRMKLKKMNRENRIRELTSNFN
# [7] = biological target: T2, PAX4 (Homo sapiens, UniProt O43316 9-242)
# T2 sequence: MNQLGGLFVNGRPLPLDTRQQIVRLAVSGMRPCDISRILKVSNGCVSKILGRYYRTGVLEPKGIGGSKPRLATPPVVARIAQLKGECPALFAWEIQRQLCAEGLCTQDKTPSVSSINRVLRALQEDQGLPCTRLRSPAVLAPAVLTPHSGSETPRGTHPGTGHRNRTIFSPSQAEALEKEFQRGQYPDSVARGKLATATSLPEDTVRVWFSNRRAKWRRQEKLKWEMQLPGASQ
# [8] = biological target: HOXB9 (Homo sapiens, UniProt P17482 171-250)
# HOXB9 (Homo sapiens, UniProt P17482 171-250), sequence (P17482 171-250): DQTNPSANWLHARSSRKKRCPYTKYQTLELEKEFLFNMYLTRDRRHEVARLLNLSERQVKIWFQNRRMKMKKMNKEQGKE
# [9] = biological target: HOXC9 (Homo sapiens, UniProt P31274 178-260)
# HOXC9 (Homo sapiens, UniProt P31274 178-260), sequence (P31274 178-260): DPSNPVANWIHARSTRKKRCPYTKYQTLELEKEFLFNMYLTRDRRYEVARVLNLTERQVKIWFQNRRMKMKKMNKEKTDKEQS
# [10] = biological target: HOXC9 (Homo sapiens, UniProt P31274 178-260, R193K)
# HOXC9 (Homo sapiens, UniProt P31274 178-260, R193K), sequence (P31274 178-260 R193K): as the sequence (P31274 178-260) above, with R16K counted along it
# [11] = biological target: HOXA4 (Homo sapiens, UniProt Q00056 201-287)
# HOXA4 (Homo sapiens, UniProt Q00056 201-287), sequence (Q00056 201-287): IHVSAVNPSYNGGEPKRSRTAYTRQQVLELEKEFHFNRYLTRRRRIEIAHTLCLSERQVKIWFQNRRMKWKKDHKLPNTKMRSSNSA
# [12] = biological target: HOXC10 (Homo sapiens, UniProt Q9NYD6 254-340, K271E)
# HOXC10 (Homo sapiens, UniProt Q9NYD6 254-340, K271E), sequence (Q9NYD6 254-340 K271E): as the sequence (Q9NYD6 254-340) above, with K18E counted along it
# [13] = biological target: VAX1 (Homo sapiens, UniProt Q5SQQ9 86-172)
# VAX1, sequence (Q5SQQ9 86-172): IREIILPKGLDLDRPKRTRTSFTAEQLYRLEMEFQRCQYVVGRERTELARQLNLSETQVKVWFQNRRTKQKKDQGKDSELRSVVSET
# [14] = biological target: HOXB9 (Homo sapiens, UniProt P17482 171-250, R186Q)
# HOXB9 (Homo sapiens, UniProt P17482 171-250, R186Q), sequence (P17482 171-250 R186Q): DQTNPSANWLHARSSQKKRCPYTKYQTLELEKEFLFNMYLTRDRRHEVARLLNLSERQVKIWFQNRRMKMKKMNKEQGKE
# [15] = biological target: HOXC9 (Homo sapiens, UniProt P31274 178-260, R222W)
# HOXC9 (Homo sapiens, UniProt P31274 178-260, R222W), sequence (P31274 178-260 R222W): as the sequence (P31274 178-260) above, with R45W counted along it
# [16] = biological target: T3, PAX4 (Homo sapiens, UniProt O43316 9-242, R227W)
# T3 sequence: T2 sequence with R219W
# [17] = biological target: HOXA2 (Homo sapiens, UniProt O43364 129-215, Y150S)
# HOXA2 (Homo sapiens, UniProt O43364 129-215, Y150S), sequence (O43364 129-215 Y150S): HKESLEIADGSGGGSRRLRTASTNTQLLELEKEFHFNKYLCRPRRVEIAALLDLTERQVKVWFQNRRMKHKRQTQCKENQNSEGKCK
# [18] = biological target: HOXA7 (Homo sapiens, UniProt P31268 116-202, W177C)
# HOXA7 (Homo sapiens, UniProt P31268 116-202, W177C), sequence (P31268 116-202 W177C): as the sequence (P31268 116-202) above, with W62C counted along it
# [19] = biological target: HOXA2 (Homo sapiens, UniProt O43364 129-215)
# HOXA2 (Homo sapiens, UniProt O43364 129-215), sequence (O43364 129-215): as the sequence (O43364 129-215 Y150S) above, with S22Y counted along it
# [20] = biological target: HOXB6 (Homo sapiens, UniProt P17509 132-218)
# HOXB6, sequence (P17509 132-218): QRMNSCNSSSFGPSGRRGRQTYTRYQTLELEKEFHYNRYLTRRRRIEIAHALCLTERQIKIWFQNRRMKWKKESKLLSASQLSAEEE
# HOXB9 (Homo sapiens, UniProt P17482 171-250, T197M), sequence (P17482 171-250 T197M): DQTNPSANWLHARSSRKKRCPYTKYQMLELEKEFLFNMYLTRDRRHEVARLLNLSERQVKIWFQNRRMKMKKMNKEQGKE
# HOXC9 (Homo sapiens, UniProt P31274 178-260, K195R), sequence (P31274 178-260 K195R): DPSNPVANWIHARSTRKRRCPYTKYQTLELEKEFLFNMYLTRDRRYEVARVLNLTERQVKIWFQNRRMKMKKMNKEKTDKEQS
# HOXA4 (Homo sapiens, UniProt Q00056 201-287, W262R), sequence (Q00056 201-287 W262R): as the sequence (Q00056 201-287) above, with W62R counted along it
Sequence,binding signal [1],binding signal [2],binding signal [3],binding signal [4],binding signal [5],binding signal [6],binding signal [7],binding signal [8],binding signal [9],binding signal [10],binding signal [11],binding signal [12],binding signal [13],binding signal [14],binding signal [15],binding signal [16],binding signal [17],binding signal [18],binding signal [19],binding signal [20]
GTAATTAC,"10.6 upbm affinity estimate (log intensity, higher = more binding, comparable within an allelic series)","10.8 upbm affinity estimate (log intensity, higher = more binding, comparable within an allelic series)","13.1 upbm affinity estimate (log intensity, higher = more binding, comparable within an allelic series)","12.9 upbm affinity estimate (log intensity, higher = more binding, comparable within an allelic series)","12.5 upbm affinity estimate (log intensity, higher = more binding, comparable within an allelic series)","12.5 upbm affinity estimate (log intensity, higher = more binding, comparable within an allelic series)","12.5 upbm affinity estimate (log intensity, higher = more binding, comparable within an allelic series)","12.3 upbm affinity estimate (log intensity, higher = more binding, comparable within an allelic series)","13.1 upbm affinity estimate (log intensity, higher = more binding, comparable within an allelic series)","13.2 upbm affinity estimate (log intensity, higher = more binding, comparable within an allelic series)","14.3 upbm affinity estimate (log intensity, higher = more binding, comparable within an allelic series)","12.6 upbm affinity estimate (log intensity, higher = more binding, comparable within an allelic series)","13.9 upbm affinity estimate (log intensity, higher = more binding, comparable within an allelic series)","12.1 upbm affinity estimate (log intensity, higher = more binding, comparable within an allelic series)","11 upbm affinity estimate (log intensity, higher = more binding, comparable within an allelic series)","11 upbm affinity estimate (log intensity, higher = more binding, comparable within an allelic series)","11.2 upbm affinity estimate (log intensity, higher = more binding, comparable within an allelic series)","9.01 upbm affinity estimate (log intensity, higher = more binding, comparable within an allelic series)","13.4 upbm affinity estimate (log intensity, higher = more binding, comparable within an allelic series)","12.8 upbm affinity estimate (log intensity, higher = more binding, comparable within an allelic series)"
CGTAATTA,"10.2 upbm affinity estimate (log intensity, higher = more binding, comparable within an allelic series)","10.7 upbm affinity estimate (log intensity, higher = more binding, comparable within an allelic series)","12.7 upbm affinity estimate (log intensity, higher = more binding, comparable within an allelic series)","12.7 upbm affinity estimate (log intensity, higher = more binding, comparable within an allelic series)","12 upbm affinity estimate (log intensity, higher = more binding, comparable within an allelic series)","12.3 upbm affinity estimate (log intensity, higher = more binding, comparable within an allelic series)","12.4 upbm affinity estimate (log intensity, higher = more binding, comparable within an allelic series)","11.9 upbm affinity estimate (log intensity, higher = more binding, comparable within an allelic series)","12.8 upbm affinity estimate (log intensity, higher = more binding, comparable within an allelic series)","12.7 upbm affinity estimate (log intensity, higher = more binding, comparable within an allelic series)","14.2 upbm affinity estimate (log intensity, higher = more binding, comparable within an allelic series)","12.3 upbm affinity estimate (log intensity, higher = more binding, comparable within an allelic series)","13.6 upbm affinity estimate (log intensity, higher = more binding, comparable within an allelic series)","11.7 upbm affinity estimate (log intensity, higher = more binding, comparable within an allelic series)","10.9 upbm affinity estimate (log intensity, higher = more binding, comparable within an allelic series)","11.1 upbm affinity estimate (log intensity, higher = more binding, comparable within an allelic series)","11 upbm affinity estimate (log intensity, higher = more binding, comparable within an allelic series)","8.91 upbm affinity estimate (log intensity, higher = more binding, comparable within an allelic series)","13.2 upbm affinity estimate (log intensity, higher = more binding, comparable within an allelic series)","12.4 upbm affinity estimate (log intensity, higher = more binding, comparable within an allelic series)"
GTTAATTA,"10.3 upbm affinity estimate (log intensity, higher = more binding, comparable within an allelic series)","11 upbm affinity estimate (log intensity, higher = more binding, comparable within an allelic series)","12.9 upbm affinity estimate (log intensity, higher = more binding, comparable within an allelic series)","13 upbm affinity estimate (log intensity, higher = more binding, comparable within an allelic series)","12.2 upbm affinity estimate (log intensity, higher = more binding, comparable within an allelic series)","12.3 upbm affinity estimate (log intensity, higher = more binding, comparable within an allelic series)","12.7 upbm affinity estimate (log intensity, higher = more binding, comparable within an allelic series)","12 upbm affinity estimate (log intensity, higher = more binding, comparable within an allelic series)","12.8 upbm affinity estimate (log intensity, higher = more binding, comparable within an allelic series)","12.8 upbm affinity estimate (log intensity, higher = more binding, comparable within an allelic series)","14.3 upbm affinity estimate (log intensity, higher = more binding, comparable within an allelic series)","12.3 upbm affinity estimate (log intensity, higher = more binding, comparable within an allelic series)","13.8 upbm affinity estimate (log intensity, higher = more binding, comparable within an allelic series)","11.8 upbm affinity estimate (log intensity, higher = more binding, comparable within an allelic series)","11.1 upbm affinity estimate (log intensity, higher = more binding, comparable within an allelic series)","11.3 upbm affinity estimate (log intensity, higher = more binding, comparable within an allelic series)","10.9 upbm affinity estimate (log intensity, higher = more binding, comparable within an allelic series)","8.93 upbm affinity estimate (log intensity, higher = more binding, comparable within an allelic series)","13.2 upbm affinity estimate (log intensity, higher = more binding, comparable within an allelic series)","12.5 upbm affinity estimate (log intensity, higher = more binding, comparable within an allelic series)"
GCAATTAA,"10.5 upbm affinity estimate (log intensity, higher = more binding, comparable within an allelic series)","10.6 upbm affinity estimate (log intensity, higher = more binding, comparable within an allelic series)","13.1 upbm affinity estimate (log intensity, higher = more binding, comparable within an allelic series)","12.8 upbm affinity estimate (log intensity, higher = more binding, comparable within an allelic series)","12.3 upbm affinity estimate (log intensity, higher = more binding, comparable within an allelic series)","12.4 upbm affinity estimate (log intensity, higher = more binding, comparable within an allelic series)",–,"12.6 upbm affinity estimate (log intensity, higher = more binding, comparable within an allelic series)","13.1 upbm affinity estimate (log intensity, higher = more binding, comparable within an allelic series)","13 upbm affinity estimate (log intensity, higher = more binding, comparable within an allelic series)","13.9 upbm affinity estimate (log intensity, higher = more binding, comparable within an allelic series)","12.6 upbm affinity estimate (log intensity, higher = more binding, comparable within an allelic series)","13.2 upbm affinity estimate (log intensity, higher = more binding, comparable within an allelic series)","12.4 upbm affinity estimate (log intensity, higher = more binding, comparable within an allelic series)","11.1 upbm affinity estimate (log intensity, higher = more binding, comparable within an allelic series)",–,"10.8 upbm affinity estimate (log intensity, higher = more binding, comparable within an allelic series)","8.72 upbm affinity estimate (log intensity, higher = more binding, comparable within an allelic series)","12.6 upbm affinity estimate (log intensity, higher = more binding, comparable within an allelic series)","12.7 upbm affinity estimate (log intensity, higher = more binding, comparable within an allelic series)"
CTAATTAA,"10.2 upbm affinity estimate (log intensity, higher = more binding, comparable within an allelic series)","11 upbm affinity estimate (log intensity, higher = more binding, comparable within an allelic series)","12.7 upbm affinity estimate (log intensity, higher = more binding, comparable within an allelic series)","13.1 upbm affinity estimate (log intensity, higher = more binding, comparable within an allelic series)","11.9 upbm affinity estimate (log intensity, higher = more binding, comparable within an allelic series)","12.2 upbm affinity estimate (log intensity, higher = more binding, comparable within an allelic series)","12.9 upbm affinity estimate (log intensity, higher = more binding, comparable within an allelic series)","11.8 upbm affinity estimate (log intensity, higher = more binding, comparable within an allelic series)","12.6 upbm affinity estimate (log intensity, higher = more binding, comparable within an allelic series)","12.6 upbm affinity estimate (log intensity, higher = more binding, comparable within an allelic series)","14.2 upbm affinity estimate (log intensity, higher = more binding, comparable within an allelic series)","12.3 upbm affinity estimate (log intensity, higher = more binding, comparable within an allelic series)","13.7 upbm affinity estimate (log intensity, higher = more binding, comparable within an allelic series)","11.6 upbm affinity estimate (log intensity, higher = more binding, comparable within an allelic series)","11.2 upbm affinity estimate (log intensity, higher = more binding, comparable within an allelic series)","11.5 upbm affinity estimate (log intensity, higher = more binding, comparable within an allelic series)","11 upbm affinity estimate (log intensity, higher = more binding, comparable within an allelic series)","8.82 upbm affinity estimate (log intensity, higher = more binding, comparable within an allelic series)","13 upbm affinity estimate (log intensity, higher = more binding, comparable within an allelic series)","12.2 upbm affinity estimate (log intensity, higher = more binding, comparable within an allelic series)"
AGTAATTA,"10.6 upbm affinity estimate (log intensity, higher = more binding, comparable within an allelic series)","10.9 upbm affinity estimate (log intensity, higher = more binding, comparable within an allelic series)","13.1 upbm affinity estimate (log intensity, higher = more binding, comparable within an allelic series)","13 upbm affinity estimate (log intensity, higher = more binding, comparable within an allelic series)","12.3 upbm affinity estimate (log intensity, higher = more binding, comparable within an allelic series)","12.3 upbm affinity estimate (log intensity, higher = more binding, comparable within an allelic series)","12.5 upbm affinity estimate (log intensity, higher = more binding, comparable within an allelic series)","12.3 upbm affinity estimate (log intensity, higher = more binding, comparable within an allelic series)","13 upbm affinity estimate (log intensity, higher = more binding, comparable within an allelic series)","13 upbm affinity estimate (log intensity, higher = more binding, comparable within an allelic series)","14.3 upbm affinity estimate (log intensity, higher = more binding, comparable within an allelic series)","12.5 upbm affinity estimate (log intensity, higher = more binding, comparable within an allelic series)","13.8 upbm affinity estimate (log intensity, higher = more binding, comparable within an allelic series)","12.1 upbm affinity estimate (log intensity, higher = more binding, comparable within an allelic series)","11.1 upbm affinity estimate (log intensity, higher = more binding, comparable within an allelic series)","11.1 upbm affinity estimate (log intensity, higher = more binding, comparable within an allelic series)","11.1 upbm affinity estimate (log intensity, higher = more binding, comparable within an allelic series)","8.88 upbm affinity estimate (log intensity, higher = more binding, comparable within an allelic series)","13.3 upbm affinity estimate (log intensity, higher = more binding, comparable within an allelic series)","12.7 upbm affinity estimate (log intensity, higher = more binding, comparable within an allelic series)"

# Reference: paper PMC11006913
